Measured values from PubChem BioAssay (NCATS).
Inconclusive results are not listed. Active and inactive are the calls of the source. Calls follow the shape of the dose curve; as a rule, active = well fitted inhibition curve with a large enough effect; inconclusive = small, poorly fitted or top-dose-only effect; inactive = flat fitted curve, though single readings scatter.

Experiments:
Test in all cases: qHTS profiling for inhibitors of Plasmodium falciparum proliferation (AID 504749); also: nearly all actives have a fitted effect of over 60% in size
ATS95 = conditions: P. falciparum in erythrocytes, SYBR Green DNA, 72 h; series mostly up to 12.8 µM
Method in brief: (§1)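 Parasite proliferation within erythrocytes, 72 h exposure. Endpoint: SYBR Green I fluorescence after overnight lysis at room temperature. Controls: 0.29 uM artemisinin, DMSO.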

C2A = conditions: P. falciparum in erythrocytes, SYBR Green DNA, 72 h; series mostly up to 12.8 µM
Method in brief: as §1

CP237 = conditions: P. falciparum in erythrocytes, SYBR Green DNA, 72 h; series mostly up to 12.8 µM
Method in brief: as §1

CP238 = conditions: P. falciparum in erythrocytes, SYBR Green DNA, 72 h; series mostly up to 12.8 µM
Method in brief: as §1

CP256 = conditions: P. falciparum in erythrocytes, SYBR Green DNA, 72 h; series mostly up to 12.8 µM
Method in brief: as §1

CP265 = conditions: P. falciparum in erythrocytes, SYBR Green DNA, 72 h; series mostly up to 12.8 µM
Method in brief: as §1

CP266 = conditions: P. falciparum in erythrocytes, SYBR Green DNA, 72 h; series mostly up to 28.7 µM
Method in brief: as §1

CP269 = conditions: P. falciparum in erythrocytes, SYBR Green DNA, 72 h; series mostly up to 12.8 µM
Method in brief: as §1

CP305 = conditions: P. falciparum in erythrocytes, SYBR Green DNA, 72 h; series mostly up to 12.8 µM
Method in brief: as §1

CP325 = conditions: P. falciparum in erythrocytes, SYBR Green DNA, 72 h; series mostly up to 12.8 µM
Method in brief: as §1

CP329 = conditions: P. falciparum in erythrocytes, SYBR Green DNA, 72 h; series mostly up to 12.8 µM
Method in brief: as §1

CP335 = conditions: P. falciparum in erythrocytes, SYBR Green DNA, 72 h; series mostly up to 12.8 µM
Method in brief: as §1

Dd2 = conditions: P. falciparum in erythrocytes, SYBR Green DNA, 72 h; series mostly up to 12.8 µM
Method in brief: as §1

ECU = conditions: P. falciparum in erythrocytes, SYBR Green DNA, 72 h; series mostly up to 12.8 µM
Method in brief: as §1

GB4 = conditions: P. falciparum in erythrocytes, SYBR Green DNA, 72 h; series mostly up to 12.8 µM
Method in brief: as §1

HB3 = conditions: P. falciparum in erythrocytes, SYBR Green DNA, 72 h; series mostly up to 12.8 µM
Method in brief: as §1

P93_24 = conditions: P. falciparum in erythrocytes, SYBR Green DNA, 72 h; series mostly up to 12.8 µM
Method in brief: as §1

PAD = conditions: P. falciparum in erythrocytes, SYBR Green DNA, 72 h; series mostly up to 12.8 µM
Method in brief: as §1

PC26 = conditions: P. falciparum in erythrocytes, SYBR Green DNA, 72 h; series mostly up to 12.8 µM
Method in brief: as §1

SC27B = conditions: P. falciparum in erythrocytes, SYBR Green DNA, 72 h; series mostly up to 12.8 µM
Method in brief: as §1

Measured: Potency
Potency is read from the fitted curve at half-maximal effect.

Cc1cc(/C=C\c2ccc3cc(N(C)C)ccc3[n+]2C)c(C)n1-c1ccccc1
active: ATS95 1580 nM | C2A 2510 nM | CP237 562 nM | CP238 1580 nM | CP256 1580 nM | CP265 2510 nM | CP266 2870 nM | CP269 2560 nM | CP305 2560 nM | CP325 2560 nM | CP329 2030 nM | CP335 572 nM | Dd2 398 nM | ECU 2510 nM | GB4 3220 nM | HB3 2820 nM | P93_24 708 nM | PAD 3160 nM | PC26 3610 nM | SC27B 2510 nM
